# From PubChem BioAssay (NCATS)
# Inconclusive results are not listed. A number with no mark means an inactive call. Activity calls are given as the source filed them. Calls come from the whole dose curve; as a rule, active = well fitted curve in the direction sought with a large enough effect; inconclusive = small, poorly fitted or top-dose-only effect, or another doubt; inactive = no such curve, though single readings can be large; an effect the other way counts as inactive or inconclusive.
# Columns and labels:
# [1] = BET inhibitor-based combinations targeting novel dependencies in MECOM-rearranged (r) AML: SET-2 cell line (AID 2202231); conditions: SET-2 AML cells viability, CellTiter-Glo luminescence, 48 h; viability: active compounds read low, concentration not given here; note: nearly all actives have a fitted effect of over 35% in size;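 for viability: plate controls were DMSO treated cells for no effect and wells without cells for full effect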
# Outline: (§1)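 Cells were plated at 500 per well and exposed to an 11-point dose series of each drug for 48 hr. Viability was measured by CellTiter-Glo luminescence, normalized to DMSO and empty-well controls, and summarized as AUC and per-cell-line Z-AUC.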
# [2] = BET inhibitor-based combinations targeting novel dependencies in MECOM-rearranged (r) AML: OCI-AML3 cell line (AID 2202232); conditions: CellTiter-Glo luminescence, 48 h; Potency: OCI-AML3 viability; series mostly up to 46 µM; note: nearly all actives have a fitted effect of over 35% in size;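 for viability (% of control): plate controls were DMSO vehicle wells for no effect and wells without cells for full effect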
# Outline: as §1
# [3] = BET inhibitor-based combinations targeting novel dependencies in MECOM-rearranged (r) AML: MV-4-11 cell line (AID 2202233); conditions: MV-4-11 AML viability, CellTiter-Glo luminescence, 48 h; series mostly up to 46 µM; note: nearly all actives have a fitted effect of over 45% in size;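 for viability, % of control: plate controls were DMSO for no effect and blank wells for full effect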
# Outline: (§2)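 Activity is given as area under the curve and as Z-AUC, mean-centred within each cell line. It comes from 11-point dose curves normalized to DMSO and empty wells. CellTiter-Glo luminescence was read after 48 hr drug exposure of 500 cells/well.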
# [4] = BET inhibitor-based combinations targeting novel dependencies in MECOM-rearranged (r) AML: HNT-34 cell line (AID 2202234); conditions: HNT-34 AML viability, CellTiter-Glo luminescence, 48 h; series mostly up to 46 µM; note: nearly all actives have a fitted effect of over 35% in size;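 for viability (% of control): plate controls were vehicle wells for no effect and cell-free wells for full effect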
# Outline: as §2
# [5] = BET inhibitor-based combinations targeting novel dependencies in MECOM-rearranged (r) AML: UCSD-AML1 cell line (AID 2202235); conditions: UCSD-AML1 AML cells viability, CellTiter-Glo, 48 h; series mostly up to 46 µM; note: nearly all actives have a fitted effect of over 40% in size;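 for viability (% of control): plate controls were DMSO vehicle wells for no effect and blank wells for full effect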
# Outline: as §2
# [6] = BET inhibitor-based combinations targeting novel dependencies in MECOM-rearranged (r) AML: AML-191 cell line (AID 2202236; note: nearly all actives have a fitted effect of over 35% in size;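 for viability (% of control): plate controls were vehicle wells for no effect and wells without cells for full effect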); conditions: AML-191 viability, CellTiter-Glo luminescence, 48 h; series mostly up to 46 µM
# Outline: as §1
# [7] = BET inhibitor-based combinations targeting novel dependencies in MECOM-rearranged (r) AML: AML-194 cell line (AID 2202237; note: nearly all actives have a fitted effect of over 40% in size;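 for viability (% of control): plate controls were vehicle wells for no effect and wells without cells for full effect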); conditions: AML-194 (MECOM-r AML) viability, CellTiter-Glo, 48 h; series mostly up to 46 µM
# Outline: as §1
# Potency is the fitted concentration of half-maximal effect.
smiles,measurement,setting,value
Nc1nc(=S)c2[nH]cnc2[nH]1,Potency,[1],742 nM (active)
same,Potency,[2],417 nM (active)
same,Potency,[3],296 nM (active)
same,Potency,[4],3320 nM (active)
same,Potency,[5],2950 nM (active)
same,Potency,[6],833 nM (active)
same,Potency,[7],3720 nM (active)
NC(=O)c1nc(F)c[nH]c1=O,viability,[1],119%
same,Potency,[2],inactive
same,Potency,[3],inactive
same,Potency,[4],inactive
same,Potency,[5],inactive
same,Potency,[6],inactive
same,Potency,[7],inactive
C[C@@H]1C(=O)OC2[C@H](O)[C@]34[C@H]5C[C@@H](C(C)(C)C)[C@]36[C@@H](OC(=O)[C@@H]6O)O[C@@]4(C(=O)O5)[C@]21O (some centres undefined),viability,[1],115%
same,Potency,[2],inactive
same,Potency,[3],inactive
same,Potency,[4],inactive
same,Potency,[5],inactive
same,Potency,[6],inactive
COc1cc2c3c(n(CCCN4CCOCC4)c(=O)c2cc1OC)-c1cc2c(cc1C3=O)OCO2,Potency,[1],105 nM (active)
same,Potency,[2],33.2 nM (active)
same,Potency,[3],83.3 nM (active)
same,Potency,[4],93.4 nM (active)
same,Potency,[5],93.4 nM (active)
same,Potency,[6],105 nM (active)
same,Potency,[7],417 nM (active)
Nc1nc(Nc2ccc3c(c2)CC[C@@H](N2CCCC2)CC3)nn1-c1cc2c(nn1)-c1ccccc1CCC2,Potency,[1],23500 nM (active)
same,Potency,[2],18600 nM (active)
same,Potency,[3],2630 nM (active)
same,Potency,[4],7420 nM (active)
same,Potency,[5],18600 nM (active)
same,Potency,[6],18600 nM (active)
same,Potency,[7],20900 nM (active)
CN(C)CCN1C(=O)c2cccc3cc(NC(N)=O)cc(c23)C1=O,Potency,[1],18600 nM (active)
same,Potency,[2],13200 nM (active)
same,Potency,[3],2950 nM (active)
same,Potency,[4],8330 nM (active)
same,Potency,[5],5900 nM (active)
same,Potency,[6],9340 nM (active)
same,Potency,[7],9340 nM (active)
CCOC(=O)CCNc1cc(N2CCc3ccccc3CC2)nc(-c2ccccn2)n1,Potency,[1],3720 nM (active)
same,Potency,[2],14800 nM (active)
same,Potency,[3],8330 nM (active)
same,Potency,[4],2350 nM (active)
same,Potency,[5],3320 nM (active)
same,Potency,[6],2950 nM (active)
same,Potency,[7],2950 nM (active)
COCCn1c2c([n+](Cc3cnccn3)c1C)C(=O)c1ccccc1C2=O,Potency,[1],1180 nM (active)
same,Potency,[2],52.5 nM (active)
same,Potency,[3],66.1 nM (active)
same,Potency,[4],166 nM (active)
same,Potency,[5],105 nM (active)
same,Potency,[6],148 nM (active)
same,Potency,[7],186 nM (active)
C[C@H](CCC(=O)O)[C@H]1CC[C@H]2[C@@H]3[C@@H](O)C[C@@H]4C[C@H](O)CC[C@]4(C)[C@H]3CC[C@]12C,viability,[1],111%
same,Potency,[2],inactive
same,Potency,[3],inactive
same,Potency,[4],inactive
same,Potency,[5],inactive
same,Potency,[6],inactive
same,Potency,[7],inactive
Cn1cc(CNCC2CCN(c3ncc(C(=O)NO)cn3)CC2)c2ccccc21,Potency,[1],148 nM (active)
same,Potency,[2],118 nM (active)
same,Potency,[3],83.3 nM (active)
same,Potency,[4],118 nM (active)
same,Potency,[5],105 nM (active)
same,Potency,[6],148 nM (active)
same,Potency,[7],332 nM (active)
CCC(C(=O)O)C1CCC(C)C(C(C)C(O)C(C)C(=O)C(CC)C2OC3(C=CC(O)[C@@]4(CC[C@](C)(C5CC[C@@](O)(CC)C(C)O5)O4)O3)C(C)CC2C)O1 (some centres undefined),Potency,[1],5250 nM (active)
same,Potency,[2],1480 nM (active)
same,Potency,[3],1660 nM (active)
same,Potency,[4],525 nM (active)
same,Potency,[5],13200 nM (active)
same,Potency,[6],2350 nM (active)
same,Potency,[7],1180 nM (active)
Cc1nc2cccc(N)c2c(=O)n1C1CCC(=O)NC1=O (centres undefined),viability,[1],109%
same,Potency,[2],inactive
same,Potency,[3],inactive
same,Potency,[4],inactive
same,Potency,[5],inactive
same,Potency,[6],inactive
same,Potency,[7],inactive
CC(C)(S)[C@@H](N)C(=O)O,viability,[1],116%
same,viability (% of control),[2],118% [at 5.12 µM]
same,"viability, % of control",[3],125% [at 5.12 µM]
same,viability (% of control),[4],108% [at 5.12 µM]
same,viability (% of control),[5],112% [at 5.12 µM]
same,viability (% of control),[6],111% [at 5.12 µM]
same,viability (% of control),[7],114% [at 5.12 µM]
CC(=O)NCC(=O)N1[C@@H]2CC[C@H]1c1ccc(Nc3ncc(C(F)(F)F)c(NC4CCC4)n3)cc12,Potency,[1],4170 nM (active)
same,Potency,[2],14800 nM (active)
same,Potency,[3],41.7 nM (active)
same,Potency,[4],662 nM (active)
same,Potency,[5],934 nM (active)
same,Potency,[6],833 nM (active)
same,Potency,[7],662 nM (active)
CC(C)=CCC[C@](C)(O[C@@H]1O[C@H](CO[C@@H]2O[C@H](CO)[C@@H](O)[C@H](O)[C@H]2O)[C@@H](O)[C@H](O)[C@H]1O)[C@H]1CC[C@]2(C)[C@@H]1[C@H](O)C[C@@H]1[C@@]3(C)CC[C@H](O[C@@H]4O[C@H](CO)[C@@H](O)[C@H](O)[C@H]4O[C@@H]4O[C@H](CO)[C@@H](O)[C@H](O)[C@H]4O)C(C)(C)[C@@H]3CC[C@]12C,viability,[1],121%
same,Potency,[2],inactive
same,Potency,[3],inactive
same,Potency,[4],inactive
same,Potency,[5],inactive
same,Potency,[6],inactive
same,Potency,[7],inactive
